Structures are written as SMILES. Inconclusive results are not listed. Calls of active or inactive are those of the source. The call rests on the fitted dose curve; in most records, active means well fitted inhibition curve with a large enough effect; inconclusive means small, poorly fitted or top-dose-only effect; inactive means flat fitted curve, though single readings scatter.

From PubChem BioAssay (NCATS) come the findings set out here.
Potency means the concentration at half of the fitted maximal effect.

The assay concerns HEK293. Nature of the assay: Cytotoxic Profiling of Annotated Libraries Using Quantitative High-Throughput Screening (AID 1296008). Further: nearly all actives have a fitted effect of over 60% in size. The conditions noted are these: Five cell lines viability, CellTiter-Glo ATP luminescence, 48-72 h; max response: stronger effect = lower value. The essentials: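 Compounds were pin-transferred onto cells and incubated 48 or 72 hr at 37 degree Celsius, 95% humidity. CellTiter-Glo was added, plates sat 10 min at room temperature, then ATP-coupled luminescence was imaged as the viability read-out.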
`COc1ccc2nc(-c3cc(OC)c(OC)c(OC)c3)cc(C(=O)NCC(=O)Nc3ccc(C(C)=O)cc3)c2c1`: the Potency is 7.31 µM (active). In the case of `CC(C)(C)c1ccc(NC(=O)N2CCN(c3ncccc3Cl)CC2)cc1` it was 11.6 µM (active); in that of `Cn1ncc(Cl)c1-c1cc(C(=O)N[C@H](CN)Cc2cccc(F)c2)sc1Cl`, 1.3 µM (active); in that of `N#Cc1ccc2ncnc(NCCc3ccccc3)c2c1`, 18.4 µM (active). In the case of `COC1CCN(c2cccc(-c3cc(NC(C)=O)nc(-n4nc(C)cc4C)n3)n2)CC1` it was 9.2 µM (active); in that of `CC(C)(C[C@@](O)(Cc1cc2ccncc2[nH]1)C(F)(F)F)c1cc(F)ccc1O`, 11.6 µM (active); in that of `COc1ccccc1S(=O)(=O)Nc1ccc2c(c1)CN(C)C(=O)N2`, 6.51 µM (active). In the case of `CN(c1ccc(NC(=O)Nc2ccccc2)cc1)S(=O)(=O)c1cnn(-c2ccc(F)cc2)c1`, the Potency was 16.4 µM (active). The figure for `Cc1nc(Nc2cnn(C3CCNCC3)c2)nc2c1N(C)C(=O)c1cc3ccccc3cc1N2C` is 25.9 µM (active). Regarding `C=C(C)C(=O)OC1CC(CO)CCC/C(CO)=C/C2OC(=O)C(=C)C21` (centres undefined), the Potency was 7.18 µM (active). The figure for `Cc1ccc(C)c(-c2cc(C(F)(F)F)nn2-c2ccc(S(N)(=O)=O)cc2)c1` is 5.17 µM (active).

`C[C@@H]1COCCN1c1cc(=O)n2c(n1)N(Cc1cncc(Cl)c1)[C@H](C(F)(F)F)CC2`: the Potency was 4.17 µM (active). The figure for `CC(C)(C)c1ccc(-c2nc3c(N4CCN(Cc5ccc6nccnc6c5)CC4)cccc3[nH]2)cc1` is 4.11 µM (active); for `CCCCCCCCC(=O)N[C@H](CN1CCCC1)[C@H](O)c1ccc2c(c1)OCCO2` it is 7.31 µM (active); for `O=C(Nc1cccc([N+](=O)[O-])c1)c1cccc(S(=O)(=O)N2CCCCCC2)c1` it is 6.51 µM (active).

For `C=C1CC(=O)C2OC2(C)CC2OC(=O)C(=C)C2C(O)C1OC(=O)/C(C)=C\C` (centres undefined), the Potency was 6.4 µM (active). In the case of `CCCc1cc(C)[nH]c(=O)c1CNC(=O)c1cc(-c2ccc(N3CCN(C(C)C)CC3)nc2)cc2c1cnn2C(C)C` it was 11.6 µM (active); in that of `N#Cc1cnc2c(Cl)cc(NCc3cn(CCN4CCCCCC4)nn3)cc2c1Nc1ccc(F)c(Cl)c1`, 18.4 µM (active). With `C=C1C(=O)O[C@@H]2[C@H]1CC[C@H](C)C(CCC(=O)O)C2(C)O` (some centres undefined), the Potency was 23.1 µM (active). The figure for `C=C(C=O)[C@]1(O)C[C@@]2(C)C(=CC1=O)C=C[C@H](OC(=O)/C=C/C=C/[C@H](C)CC)[C@@H]2C` is 3.99 µM (active).

Consider `NCC1CCN(c2nccc(-c3ccc4ccccc4c3)n2)CC1`, for which the Potency is 11.6 µM (active).

On to `Cc1c[nH]c2ncnc(N3CCC(CN)(C(=O)Nc4cccc(OC(=O)N(C)C)c4)CC3)c12`, for which the Potency is 3.66 µM (active). The figure for `CCC(=C(c1ccc(OCCN2CCCC2)cc1)c1ccc(OCCN2CCCC2)cc1)c1ccccc1` is 8.2 µM (active); for `CC(C)C[C@H](C(=O)O)c1cc(-c2ccc(C(F)(F)F)cc2)cc(-c2ccc(C(F)(F)F)cc2)c1` it is 10.3 µM (active). Turning to `Oc1ccc(-c2cnc3ccc(NCc4ccco4)nn23)cc1`, the Potency is 20.6 µM (active). The figure for `C=C1C(=O)OC2C(OC(=O)C=C(C)C)C(C)=C3C(=O)C=C(C)C3C(O)C12` (centres undefined) is 6.4 µM (active); for `Oc1cccc(C2NC(=S)Nc3cccc(F)c32)c1` (centres undefined) it is 5.8 µM (active).

With `C=C1C(=O)OC2/C=C(\COC(C)=O)CC/C=C(\C=O)CC(OC(=O)C(C)CC)C12` (centres undefined), the Potency is 3.55 µM (active).

As to `CN(C)CCN(Cc1ccccc1)C(=O)c1cc(-c2ccc(F)cc2)n2nc(C(C)(C)C)cc2n1`, the Potency is 14.6 µM (active). In the case of `CC1(C)CC[C@]23CO[C@@]4(CCC5[C@@]6(C)CC[C@H](O[C@@H]7OC[C@H](O[C@@H]8O[C@H](CO)[C@@H](O)[C@H](O)[C@H]8O[C@@H]8OC[C@@H](O)[C@H](O)[C@H]8O)[C@H](O)[C@H]7O[C@@H]7O[C@H](CO)[C@@H](O)[C@H](O)[C@H]7O)[C@@](C)(CO)C6CC[C@@]5(C)[C@]4(C)C[C@H]2O)[C@@H]3C1` (some centres undefined) it was 3.48 µM (active); in that of `C=C1CC2OC(=O)C(COC)C2C(OC(=O)/C(C)=C\C)CC2(C)OC1=CC2=O` (centres undefined), 4.53 µM (active); in that of `CC1CCCC(O)CC(=O)c2c(O)cc(O)cc2CC(=O)O1` (centres undefined), 8.05 µM (active). In the case of `CN(C)CCCn1cc(C2=C(c3c[nH]c4ccccc34)C(=O)NC2=O)c2ccccc21` it was 14.6 µM (active); in that of `Cc1[nH]c(/C=C2\C(=O)Nc3ccc(F)cc32)c(C)c1C(=O)NCCN1CCCC1`, 14.6 µM (active).
